From PubChem BioAssay (NCI)
Compounds without any hit were thinned out: in the full panel of roughly 83,000, 20% have a hit.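 A percent growth of 40 corresponds to 60% growth inhibition; 0 means no net growth; -100 means all cells died. Active threshold: below 10.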 Activity calls are given as the source filed them.

Experiments:
Assay in all cases: NCI-60 one-dose screen, 48 h (100 = growth as untreated, 0 = no growth, -100 = all killed)
HCT-15 colon = conditions: 10 µM
HT29 colon = conditions: 10 µM
SNB-75 CNS = conditions: 10 µM
SNB-19 CNS = conditions: 10 µM
PC-3 prostate = conditions: 10 µM
UACC-62 melanoma = conditions: 10 µM unless noted
SK-MEL-28 melanoma = conditions: 10 µM
U251 CNS = conditions: 10 µM
SK-MEL-5 melanoma = conditions: 10 µM
LOX IMVI melanoma = conditions: 10 µM

Measured: growth

CC(CC(=O)c1ccccc1)c1ccccc1 (centres undefined)
inactive: HCT-15 colon 108% | HT29 colon 95.7% | SNB-75 CNS 104% | SNB-19 CNS 109% | PC-3 prostate 99.5% | UACC-62 melanoma 107% | SK-MEL-28 melanoma 101%

c1csc(-c2cc(-c3cc(-c4cccs4)[nH]n3)n[nH]2)c1
inactive: HCT-15 colon 98.9% | HT29 colon 106% | SNB-75 CNS 128% | U251 CNS 106% | PC-3 prostate 87.3% | SK-MEL-5 melanoma 99.2% | UACC-62 melanoma 84.4% | LOX IMVI melanoma 87.2% | SK-MEL-28 melanoma 105%

CCOC(=O)c1cc(/C=C/c2ccc(Cl)cc2Cl)on1
inactive: SNB-75 CNS 58.9% | PC-3 prostate 44% | SK-MEL-5 melanoma 92.3% | UACC-62 melanoma 48.7% | SK-MEL-28 melanoma 86.1%
active: HCT-15 colon -66.1% | HT29 colon 1.53% | U251 CNS 6.71% | LOX IMVI melanoma -90.1%

CCc1ccc(/C(C#N)=C/C=C/c2ccccc2)cc1
inactive: HCT-15 colon 38.7% | SNB-19 CNS 59.5% | PC-3 prostate 19% | UACC-62 melanoma 29.6% | SK-MEL-28 melanoma 51.8%
active: HT29 colon -5.6% | SNB-75 CNS 0.0202% | SK-MEL-5 melanoma 9.25%

Cc1cc(=O)n(-c2ccc(F)cc2)[nH]1
inactive: HCT-15 colon 89.6% | HT29 colon 105% | SNB-75 CNS 88.5% | SNB-19 CNS 103% | PC-3 prostate 90% | SK-MEL-5 melanoma 97.5% | UACC-62 melanoma 101% | SK-MEL-28 melanoma 119%

c1ccc(CN2COc3c(ccc4c3OCN(Cc3ccccc3)C4)C2)cc1
active: UACC-62 melanoma -39.1%
inactive: HCT-15 colon 28% | HT29 colon 27% | SNB-75 CNS 43.7% | SNB-19 CNS 24% | PC-3 prostate 36.5% | SK-MEL-28 melanoma 34.1%

CCOC(=O)c1cc(/C=C/c2cccc(Cl)c2)on1
inactive: HCT-15 colon 64.8% | HT29 colon 78.8% | SNB-75 CNS 87.4% | U251 CNS 87.5% | PC-3 prostate 85.1% | SK-MEL-5 melanoma 96.9% | UACC-62 melanoma 78.8% | SK-MEL-28 melanoma 104%
active: LOX IMVI melanoma -3.76%

OCCN(CCO)C(=S)S
inactive: HCT-15 colon 104% | HT29 colon 113% | SNB-75 CNS 129% | U251 CNS 102% | PC-3 prostate 104% | SK-MEL-5 melanoma 94.8% | UACC-62 melanoma 91.7% | LOX IMVI melanoma 107% | SK-MEL-28 melanoma 113%

O=[N+]([O-])c1ccc(-c2noc(-c3cccs3)n2)cc1
inactive: HCT-15 colon 84% | HT29 colon 92.5% | SNB-75 CNS 83.2% | U251 CNS 86.5% | PC-3 prostate 90.3% | SK-MEL-5 melanoma 83.5% | UACC-62 melanoma 76.6% | LOX IMVI melanoma 86% | SK-MEL-28 melanoma 99.5%

CCCNC(=O)c1ccc(S(N)(=O)=O)cc1
inactive: HCT-15 colon 110% | HT29 colon 93.1% | SNB-75 CNS 72.6% | SNB-19 CNS 107% | SK-MEL-5 melanoma 101% | UACC-62 melanoma 109% | LOX IMVI melanoma 98.9% | SK-MEL-28 melanoma 97.8%

Cc1cc2nc(CC(=O)c3cccc([N+](=O)[O-])c3)c(=O)[nH]c2cc1C
inactive: HCT-15 colon 77% | HT29 colon 68.2% | SNB-75 CNS 96.1% | U251 CNS 95.1% | PC-3 prostate 68% | SK-MEL-5 melanoma 97.9% | UACC-62 melanoma 65% | LOX IMVI melanoma 72.8% | SK-MEL-28 melanoma 97.7%

COc1ccc(-c2cc(-c3cc(-c4ccc(OC)cc4)nc(N)n3)nc(N)n2)cc1
inactive: HCT-15 colon 103% | HT29 colon 105% | SNB-75 CNS 91.4% | U251 CNS 101% | PC-3 prostate 96.5% | SK-MEL-5 melanoma 97.1% | UACC-62 melanoma 91.4% | LOX IMVI melanoma 95% | SK-MEL-28 melanoma 103%

CCCCN(CCCC)CCCO
inactive: HCT-15 colon 100% | HT29 colon 126% | SNB-75 CNS 86.7% | SNB-19 CNS 112% | PC-3 prostate 180% | SK-MEL-5 melanoma 104% | UACC-62 melanoma 106% | LOX IMVI melanoma 101% | SK-MEL-28 melanoma 110%

Nc1nc2c(c(-c3nc(N)nc4c3CCc3ccccc3-4)n1)CCc1ccccc1-2
inactive: HCT-15 colon 104% | HT29 colon 112% | SNB-75 CNS 98.8% | U251 CNS 114% | PC-3 prostate 86.9% | SK-MEL-5 melanoma 99.3% | UACC-62 melanoma 94.6% | LOX IMVI melanoma 98.3% | SK-MEL-28 melanoma 115%

Cc1ccc(/C=C2\SC(=S)N(c3ccc(F)cc3)C2=O)o1
inactive: HCT-15 colon 88.1% | HT29 colon 70.6% | SNB-75 CNS 24.7% | U251 CNS 61% | PC-3 prostate 96.1% | SK-MEL-5 melanoma 88.2% | UACC-62 melanoma 85.2% | LOX IMVI melanoma 68.8% | SK-MEL-28 melanoma 100%

CC(C)(C)n1nc(C2CC2)c(Br)c1NC(=O)c1ccccc1F
inactive: HCT-15 colon 93.4% | HT29 colon 103% | SNB-75 CNS 78.4% | SNB-19 CNS 107% | PC-3 prostate 91.5% | SK-MEL-5 melanoma 99.7% | UACC-62 melanoma 90.7% | SK-MEL-28 melanoma 100%

Cc1ccc(C)n1-c1ccsc1C(=O)NNC(=O)C(Cl)Cl
inactive: HCT-15 colon 103% | HT29 colon 106% | SNB-75 CNS 104% | U251 CNS 107% | PC-3 prostate 88.5% | SK-MEL-5 melanoma 94.8% | UACC-62 melanoma 93.4% | LOX IMVI melanoma 81.7% | SK-MEL-28 melanoma 112%

O=C(NCc1ccco1)Nc1c(Cl)cc(Cl)cc1Cl
inactive: HCT-15 colon 100% | HT29 colon 94.3% | SNB-75 CNS 89.1% | SNB-19 CNS 103% | PC-3 prostate 91.6% | SK-MEL-5 melanoma 100% | UACC-62 melanoma 101% | LOX IMVI melanoma 99.3% | SK-MEL-28 melanoma 103%

Cc1cc2nc(CC(=O)c3ccccc3)c(=O)[nH]c2cc1C
inactive: HCT-15 colon 87.7% | HT29 colon 97.5% | SNB-75 CNS 117% | U251 CNS 95.4% | PC-3 prostate 88.4% | SK-MEL-5 melanoma 96.1% | UACC-62 melanoma 74.9% | LOX IMVI melanoma 96.2% | SK-MEL-28 melanoma 109%

CN(C)c1ccc2nc3ccc(=N)cc-3sc2c1
inactive: HCT-15 colon 38.8% | HT29 colon 85.3% | SNB-75 CNS 22.3% | SNB-19 CNS 81.1% | PC-3 prostate 12.3% | UACC-62 melanoma 36% | SK-MEL-28 melanoma 82.9%
active: SK-MEL-5 melanoma 0.247%

CSC(=N\N=C\c1ccc(N(C)C)cc1)/N=C/N(C)C
inactive: HCT-15 colon 96.1% | HT29 colon 113% | SNB-75 CNS 102% | SNB-19 CNS 100% | PC-3 prostate 106% | SK-MEL-5 melanoma 101% | UACC-62 melanoma 112% | SK-MEL-28 melanoma 111%

CN(C)Cc1cc(C(C)(C)CC(C)(C)C)ccc1O
inactive: HCT-15 colon 79.4% | HT29 colon 99.9% | SNB-75 CNS 79.9% | U251 CNS 90.8% | PC-3 prostate 84.1% | SK-MEL-5 melanoma 100% | UACC-62 melanoma 99.5% | LOX IMVI melanoma 94.9% | SK-MEL-28 melanoma 109%

N#Cc1ccc(OC(=O)Nc2ccc(Cl)c(Cl)c2)cc1
inactive: HCT-15 colon 53.6% | HT29 colon 63.4% | SNB-75 CNS 93.2% | SNB-19 CNS 87% | PC-3 prostate 36.2% | SK-MEL-5 melanoma 81.5% | UACC-62 melanoma 65.7% | SK-MEL-28 melanoma 94.1%

CC(C(=O)O)(C1CCCCC1)C1(O)CCCCC1 (centres undefined)
inactive: HCT-15 colon 104% | HT29 colon 101% | SNB-75 CNS 85.2% | SNB-19 CNS 111% | PC-3 prostate 94.9% | UACC-62 melanoma 113% | LOX IMVI melanoma 95.3% | SK-MEL-28 melanoma 107%

CS(=O)CC1=NC(=N)N=C1CS(C)=O (centres undefined)
inactive: HCT-15 colon 102% | HT29 colon 109% | SNB-75 CNS 97.7% | U251 CNS 98.1% | PC-3 prostate 98.7% | SK-MEL-5 melanoma 99.3% | UACC-62 melanoma 98.4% | LOX IMVI melanoma 96.7% | SK-MEL-28 melanoma 108%

COc1ccccc1N1CCN(C(=S)Nc2ccccc2)CC1
inactive: HCT-15 colon 103% | HT29 colon 96.7% | SNB-75 CNS 84% | SNB-19 CNS 99.6% | PC-3 prostate 89.9% | SK-MEL-5 melanoma 97.9% | LOX IMVI melanoma 90.4% | SK-MEL-28 melanoma 105%

O=S(=O)(O)c1cc(O)c2c(N=Cc3ccccc3O)c(S(=O)(=O)O)ccc2c1
inactive: HCT-15 colon 99.9% | HT29 colon 103% | SNB-75 CNS 93.4% | SNB-19 CNS 108% | PC-3 prostate 95.5% | SK-MEL-5 melanoma 103% | UACC-62 melanoma 113% | SK-MEL-28 melanoma 114%

CSc1[nH]c(=O)ncc1F
inactive: HCT-15 colon 100% | HT29 colon 112% | SNB-75 CNS 102% | U251 CNS 100% | PC-3 prostate 96.5% | SK-MEL-5 melanoma 101% | UACC-62 melanoma 92.8% | LOX IMVI melanoma 95.8% | SK-MEL-28 melanoma 111%

O=C(O)c1cccc([N+](=O)[O-])c1O
inactive: HCT-15 colon 99.9% | HT29 colon 101% | SNB-75 CNS 96.1% | SNB-19 CNS 99.1% | PC-3 prostate 107% | SK-MEL-5 melanoma 105% | LOX IMVI melanoma 95.1% | SK-MEL-28 melanoma 116%

Cc1ccc(C)n1-c1ccsc1C(=O)NNC(=O)CCl
inactive: HCT-15 colon 88.8% | HT29 colon 106% | SNB-75 CNS 112% | U251 CNS 95.6% | PC-3 prostate 93.4% | SK-MEL-5 melanoma 85.8% | UACC-62 melanoma 82.7% | LOX IMVI melanoma 16.4% | SK-MEL-28 melanoma 111%

CCCCCCCCCCCCCC(=O)Oc1ccc[nH]c1=O
inactive: HCT-15 colon 85.8% | HT29 colon 91.9% | SNB-75 CNS 110% | U251 CNS 96.3% | PC-3 prostate 86.9% | SK-MEL-5 melanoma 97.1% | UACC-62 melanoma 88.7% | LOX IMVI melanoma 44.1% | SK-MEL-28 melanoma 109%

COC(=O)c1cc(-c2ccc(Cl)c(Cl)c2)[nH]c(=O)c1C#N
inactive: HCT-15 colon 96.3% | HT29 colon 107% | SNB-75 CNS 99.2% | U251 CNS 97.3% | PC-3 prostate 102% | SK-MEL-5 melanoma 98.9% | UACC-62 melanoma 90.9% | LOX IMVI melanoma 101% | SK-MEL-28 melanoma 100%

COc1ccc(/C(C#N)=C2C=C/C(=N/O)c3ccccc3\2)cc1
inactive: SNB-75 CNS 23.4% | SNB-19 CNS 61.7% | PC-3 prostate 12.8% | SK-MEL-28 melanoma 46.5%
active: HCT-15 colon 7.28% | HT29 colon -13.3% | SK-MEL-5 melanoma -28.9% | UACC-62 melanoma 6.75%

Cc1c(O)cnc2nn(-c3ccccc3)c(=N)n12
inactive: HCT-15 colon 100% | HT29 colon 96.3% | SNB-75 CNS 76.4% | SNB-19 CNS 98.5% | PC-3 prostate 119% | SK-MEL-5 melanoma 101% | UACC-62 melanoma 106% | SK-MEL-28 melanoma 112%
